This is an account of results in the supplement of paper PMC6089552.

Out of some 3,200 compounds screened, about 300 (9.4%) showed activity. Only a selection was taken, and actives are over-represented in it overall.

The assay relates to A673/TR/shEF. Nature of the assay: cell viability (LOESS-normalised, relative to median of negative controls) (log2 ratio); higher = more viable cells (less compound effect), active = hit call of the paper (over 3 MAD below the median). The settings on record: treatment time: 72 h. The gist of the method: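 A673/TR/shEF Ewing sarcoma cells were plated at 1,500 per well in 384-well plates and cultured with or without doxycycline, added 24 h before compounds, to induce EWS-FLI1 shRNA knockdown. Library compounds at two or more concentrations, alongside DMSO controls, were applied for three days. Cell viability was measured by CellTiter-Glo luminescence on an Envision reader. Readings were LOESS-corrected per plate, divided by the median of negative controls and log2-transformed, and hits were wells lying at least three median absolute deviations from the median of all screened wells.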

The mark [1] stands for this setting: 0.25 µM, library screen: screen2, EWS-FLI1 expression: high (no doxycycline).
Where [2] appears, read: 0.25 µM, library screen: screen2, EWS-FLI1 expression: low (doxycycline-induced shRNA knockdown).
Setting [3] is: 2.5 µM, library screen: screen2, EWS-FLI1 expression: high (no doxycycline).
The mark [4] stands for this setting: 2.5 µM, library screen: screen2, EWS-FLI1 expression: low (doxycycline-induced shRNA knockdown).
Where [5] appears, read: 0.25 µM, library screen: screen1, EWS-FLI1 expression: high (no doxycycline).
The mark [6] stands for this setting: 0.25 µM, library screen: screen1, EWS-FLI1 expression: low (doxycycline-induced shRNA knockdown).
The mark [7] stands for this setting: 2.5 µM, library screen: screen1, EWS-FLI1 expression: high (no doxycycline).
Setting [8] is: 2.5 µM, library screen: screen1, EWS-FLI1 expression: low (doxycycline-induced shRNA knockdown).

With `Nc1ncnc2c1ncn2[C@@H]1O[C@H](COP(=O)(O)CP(=O)(O)OP(=O)([O-])[O-])[C@H](O)C1O.[Li+].[Li+]` (stereo not given in full), the “cell viability (log2)” value runs as follows: under setting [1], 0.132 (inactive); under setting [2], 0.0925 (inactive); under setting [3], 0.106 (inactive); under setting [4], 0.143 (inactive).

As for `N[C@@H](Cn1ccc(=O)[nH]c1=O)C(=O)O`, the “cell viability (log2)” value is, setting by setting: under setting [1], 0.256 (inactive); under setting [2], -0.00427 (inactive); under setting [3], 0.176 (inactive); under setting [4], 0.041 (inactive).

`CNC(=O)O/N=C/C(C)(C)SC`: the “cell viability (log2)” value runs as follows: under setting [5], 0.0387 (inactive); under setting [6], 0.0491 (inactive); under setting [7], 0.106 (inactive); under setting [8], 0.0724 (inactive).

With `C[C@@H]1OC(=O)[C@H]2C[C@H]3CCCC[C@@H]3[C@@H](/C=C/[C@@H]3CCC[C@@H](C)N3C)[C@@H]12`, the “cell viability (log2)” value by setting is: under setting [1], 0.0803 (inactive); under setting [2], 0.0731 (inactive); under setting [3], 0.143 (inactive); under setting [4], 0.0419 (inactive).

Take `c1cncc(C2CCCCN2)c1` (stereo not given): the “cell viability (log2)” value by setting is: under setting [5], 0.0408 (inactive); under setting [6], -0.0074 (inactive); under setting [7], 0.145 (inactive); under setting [8], 0.0957 (inactive).

Consider `COC(=O)/C(C)=C\CC12OC(C)(C)C3CC(C=C4C(=O)c5c(OC)c6c(c(CC=C(C)C)c5OC431)OC(C)(CCC=C(C)C)C=C6)C2=O` (stereo not given), for which the “cell viability (log2)” value is 0.0497 (inactive) under setting [5], 0.135 (inactive) under setting [6], -4.2 (active) under setting [7] and -3.74 (active) under setting [8].

As to `CC(C)=CCC[C@]1(C)C=Cc2c(O)c3c(c(CC=C(C)C)c2O1)O[C@]12C(=C[C@@H]4C[C@H]1C(C)(C)O[C@@]2(C/C=C(/C)C(=O)O)C4=O)C3=O`, the “cell viability (log2)” value under setting [5] is -0.0514 (inactive), the “cell viability (log2)” value under setting [6] is 0.129 (inactive), the “cell viability (log2)” value under setting [7] was -1.16 (active) and the “cell viability (log2)” value under setting [8] is -0.0142 (inactive).

On to `CC(C)=CCCC1(C)C=Cc2c(O)c3c(c(CC=C(C)C)c2O1)OC12C(CC4CC1C(C)(C)OC2(C/C=C(/C)C(=O)O)C4O)C3=O` (stereo not given), for which the “cell viability (log2)” value runs as follows: under setting [5], 0.0661 (inactive); under setting [6], 0.00238 (inactive); under setting [7], 0.127 (inactive); under setting [8], 0.0888 (inactive).

For the compound `CC(C)=CCCC1(C)C=Cc2c(O)c3c(c(CC=C(C)C)c2O1)OC12C(=CC4CC1C(C)(C)OC2(CC=C(C)C(=O)O)C4O)C3=O` (stereo not given), the “cell viability (log2)” value is 0.1 (inactive) under setting [5], 0.0956 (inactive) under setting [6], -0.137 (active) under setting [7] and 0.307 under setting [8].

Take `CC(=O)Oc1c2c(c(CC=C(C)C)c3c1C(=O)C1=C[C@@H]4CC5C(C)(C)OC(C/C=C(\C)C(=O)O)(C4=O)[C@@]15O3)OC(C)(CCC=C(C)C)C=C2` (stereo not given in full): the “cell viability (log2)” value under setting [5] is 0.0664 (inactive), the “cell viability (log2)” value under setting [6] was 0.0597 (inactive), the “cell viability (log2)” value under setting [7] was -0.0173 (inactive) and the “cell viability (log2)” value under setting [8] is 0.269 (inactive).

Take `COc1cccc(CN2CCN(Cc3ccccc3OC)CC2)c1`: the “cell viability (log2)” value reads like this: under setting [5], 0.108 (inactive); under setting [6], 0.0202 (inactive); under setting [7], 0.149 (inactive); under setting [8], -0.0141 (inactive).

With `COc1cc2c(cc1-c1cc3cc4ccoc4cc3oc1=O)OCO2`, the “cell viability (log2)” value is, setting by setting: under setting [5], 0.0215 (inactive); under setting [6], -0.011 (inactive); under setting [7], 0.0285 (inactive); under setting [8], 0.107 (inactive).

As for `CN1[C@H]2CC(OC(=O)C(CO)c3ccccc3)C[C@H]1[C@H]1O[C@H]12` (stereo not given in full), the “cell viability (log2)” value reads like this: (0.103 µM, library screen: screen3, EWS-FLI1 expression: high (no doxycycline)) 0.0178 (inactive); (0.103 µM, library screen: screen3, EWS-FLI1 expression: low (doxycycline-induced shRNA knockdown)) 0.0286 (inactive); under setting [5], 0.0614 (inactive); under setting [6], 0.0379 (inactive); under setting [1], 0.0402 (inactive); under setting [2], 0.0538 (inactive). Moreover, the “cell viability (log2)” value is 0.0468 (inactive) (0.308 µM, library screen: screen3, EWS-FLI1 expression: high (no doxycycline)); 0.0486 (inactive) (0.308 µM, library screen: screen3, EWS-FLI1 expression: low (doxycycline-induced shRNA knockdown)); 0.057 (inactive) (0.926 µM, library screen: screen3, EWS-FLI1 expression: high (no doxycycline)); 0.0457 (inactive) (0.926 µM, library screen: screen3, EWS-FLI1 expression: low (doxycycline-induced shRNA knockdown)); 0.101 (inactive) under setting [7]; 0.113 (inactive) under setting [8]. The “cell viability (log2)” value was 0.0967 (inactive) under setting [3]; 0.105 (inactive) under setting [4]; 0.00477 (inactive) (2.8 µM, library screen: screen3, EWS-FLI1 expression: high (no doxycycline)); 0.0597 (inactive) (2.8 µM, library screen: screen3, EWS-FLI1 expression: low (doxycycline-induced shRNA knockdown)); 0.0173 (inactive) (8.3 µM, library screen: screen3, EWS-FLI1 expression: high (no doxycycline)); 0.0298 (inactive) (8.3 µM, library screen: screen3, EWS-FLI1 expression: low (doxycycline-induced shRNA knockdown)). The “cell viability (log2)” value by setting is: (25 µM, library screen: screen3, EWS-FLI1 expression: high (no doxycycline)) -0.0119 (inactive); (25 µM, library screen: screen3, EWS-FLI1 expression: low (doxycycline-induced shRNA knockdown)) 0.114 (inactive).

For `CCNc1nc(Cl)nc(NCC)n1`, the “cell viability (log2)” value by setting is: under setting [5], 0.0934 (inactive); under setting [6], -0.0122 (inactive); under setting [7], 0.0949 (inactive); under setting [8], 0.0079 (inactive).

Take `c1ccc2c(c1)sc1ccccc12`: the “cell viability (log2)” value under setting [5] was 0.0739 (inactive), the “cell viability (log2)” value under setting [6] is 0.0613 (inactive), the “cell viability (log2)” value under setting [7] is 0.158 (inactive) and the “cell viability (log2)” value under setting [8] was 0.198 (inactive).

`CCOP(=S)(OCC)SCSP(=S)(OCC)OCC`: the “cell viability (log2)” value under setting [5] was 0.0176 (inactive), the “cell viability (log2)” value under setting [6] was 0.0157 (inactive), the “cell viability (log2)” value under setting [7] is 0.0447 (inactive) and the “cell viability (log2)” value under setting [8] was 0.0694 (inactive).
